Laboratory results as given in PubChem BioAssay AID1961 (Sanford-Burnham Center for Chemical Genomics, 2009).
The whole screen tested about 290,000 compounds, of which about 140 (0.048%) were called active. The sample holds actives, similar compounds and a random draw of the others, so the mix is not that of the screen.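 The calls were made as follows: active = activation above 40% with more than 50 cells counted in the well; inconclusive = wells holding fewer than 50 cells, flagged as toxic or sparse; inactive = the rest.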

Assays:
[1] = GPR55 agonists via beta-arrestin recruitment, primary screen, imaging, U2OS cells, beta-arrestin-GFP redistribution (AID 1961); settings: measured here: cytotoxicity, cells analyzed, at 10 µM;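 also: U2OS osteosarcoma cells stably expressing GPR55 and beta-arrestin-GFP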;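 as to activation: plate controls were DMSO negative control for no effect and LPI positive control for full effect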
[2] = target: G-protein coupled receptor 55 (Homo sapiens) (UniProt Q9Y2T6); test: as above; settings: at 10 µM, stronger effect = higher value
Sequence of G-protein coupled receptor 55 (Homo sapiens) (Q9Y2T6 whole entry, looked up): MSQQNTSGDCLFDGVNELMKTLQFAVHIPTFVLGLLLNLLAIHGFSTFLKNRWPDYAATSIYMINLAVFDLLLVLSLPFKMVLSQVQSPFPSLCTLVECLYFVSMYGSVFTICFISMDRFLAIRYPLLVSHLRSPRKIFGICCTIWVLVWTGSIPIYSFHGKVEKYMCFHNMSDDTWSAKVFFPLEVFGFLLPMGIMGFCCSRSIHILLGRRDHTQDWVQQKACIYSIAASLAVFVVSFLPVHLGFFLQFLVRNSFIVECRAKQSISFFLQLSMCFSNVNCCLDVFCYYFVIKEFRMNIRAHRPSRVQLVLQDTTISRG

Row | SMILES | cell count [1] [cells] | activation [2]
1 | COc1ccc(OC)c(C2=Nn3c(nnc3-c3cccc(OC(C)C)c3)SC2)c1 | 301 | -0.2% (inactive)
2 | Nc1c(-c2ccccc2)c(CSc2nc3ccccc3[nH]2)nn1-c1ccc(C(=O)O)cc1 | 311 | -0.2% (inactive)
3 | COc1ccc(-c2cc(C(F)(F)F)nc(SCC(=O)Nc3ccc4c(c3)OCO4)n2)cc1 | 399 | -0.2% (inactive)
4 | CCc1nn(CC(=O)NCCc2ccc(Cl)cc2)c(=O)c2cccn12 | 343 | 0% (inactive)
5 | O=C(NCCN1CCOCC1)c1cc(-c2ccco2)on1 | 315 | -0.1% (inactive)
6 | COc1cc(/C=C/c2cc(OC(C)=O)c3ccccc3n2)c(OC(C)=O)c([N+](=O)[O-])c1 | 366 | 0.2% (inactive)
7 | COc1ccccc1P(=O)(c1ccccc1)c1ccc([N+](=O)[O-])cc1 (stereo not given) | 384 | 0.2% (inactive)
8 | Cc1cccc(NS(=O)(=O)c2cc([N+](=O)[O-])ccc2C)n1 | 419 | -0.1% (inactive)
9 | O=C(O)c1ccc(NC(=O)c2ccc3c(c2)C(=O)N(c2ccccc2)C3=O)cc1 | 374 | -0.1% (inactive)
10 | COc1cccc(C(=O)Nc2cnn(C(C)C)c2)c1 | 253 | -0.2% (inactive)
11 | c1ccc(-c2cn3nc(-c4ccccc4)c(-c4ccccc4)nc3n2)cc1 | 374 | 0.6% (inactive)
12 | CNc1nc(-c2ccc(Cl)cc2)cs1 | 302 | -1% (inactive)
13 | O=[N+]([O-])c1ccc(N/N=C/c2sc(N3CCOCC3)nc2-c2ccccc2)c(S(=O)(=O)Nc2ccccc2Cl)c1 | 413 | 22.5% (inactive)
14 | COCc1cc(C)nc(N)c1C#N | 359 | 0.1% (inactive)
15 | CC(=O)c1c(C)[nH]c(C(=O)NCCc2c[nH]c3ccccc23)c1C | 348 | -0.1% (inactive)
16 | CC(=O)NC1(C(F)(F)F)C(=O)N(Cc2ccccc2)C2=C1C(=O)CC(C)(C)C2 (stereo not given) | 419 | 0.2% (inactive)
17 | CC(C)N1CCN(Cc2ccc(C#CC(C)(C)O)s2)CC1CCO (stereo not given) | 368 | 0.3% (inactive)
18 | O=C(Nc1ccc2c(c1)C(=O)OC2)c1ccc(F)cc1F | 353 | -0.2% (inactive)
19 | CCN(CC)S(=O)(=O)c1ccc(N2CCOCC2)c(NCC(=O)Nc2ccc(F)cc2)c1 | 259 | -0.1% (inactive)
20 | COc1ccc(S(=O)(=O)NCCSC(C)(C)C)cc1Cl | 346 | -0.1% (inactive)
21 | C(=C\c1ccco1)/C1=NN(c2ccccc2)C(c2ccco2)C1 (stereo not given) | 324 | 27.4% (inactive)
22 | Cc1nnnn1/C(=C\c1ccccc1)C(=O)OCC(=O)N(C)C1CCS(=O)(=O)C1 (stereo not given) | 254 | -0.4% (inactive)
23 | FC(F)(F)c1cc(C(F)(F)F)c2ccc(N/N=C/c3cccc(Cl)c3)nc2n1 | 390 | 59.1% (active)
24 | Cc1oc2c(C)c(O)ccc2c(=O)c1N1C(=O)c2ccccc2C1=O | 286 | 0.2% (inactive)
25 | Cc1ccc(SC[C@H](Cc2ccccc2)N2CCN(CCc3ccccc3)CCC2=O)cc1 | 347 | -0.1% (inactive)
26 | CCCCc1ccc(C2C(C#N)=C(N)SC(N)=C2C#N)s1 | 340 | 0.2% (inactive)
27 | CCCCCCCCCCOC(=O)Cn1c(COc2ccccc2OC)[n+](C)c2ccccc21 | 361 | 32.1% (inactive)

Row | SMILES | cell count [1] [cells] | activation [2]
28 | CCCc1nnc2n1N=C(c1ccc(C)cc1)CS2 | 336 | -0.1% (inactive)
29 | O=C(Cn1nc(-c2ccco2)ccc1=O)Nc1cc(C(F)(F)F)ccc1Cl | 369 | -0.1% (inactive)
30 | CC(C)(C)C1=CC(=O)C(=O)C(C(C)(C)C)=C1 | 346 | 138% (active)
31 | Cc1nn(C)c(C)c1CNC(=O)c1cc2n(n1)C(C(F)(F)F)CC(c1cccs1)N2 (stereo not given) | 389 | 0.1% (inactive)
32 | COc1ccc(CNC(=O)CN(C(=O)c2csnn2)c2ccccc2F)cc1 | 338 | -0.1% (inactive)
33 | Cc1nc2ccc(NC(=O)CCC3CCCC3)cc2s1 | 329 | -0.1% (inactive)
34 | COc1ccc2cc(CCNC(=O)C3CCCC3)c(=O)[nH]c2c1 | 307 | -0.1% (inactive)
35 | Cc1ccc(C)c2nc3sc(C(=O)N4CCCc5ccccc54)c(N)c3cc12 | 369 | 0.3% (inactive)
36 | CN(C)c1ccc(/C=N/NC(=O)C2CC2c2ccccc2)cc1 (stereo not given) | 339 | -0.2% (inactive)
37 | CCOC(=O)c1[nH]c2ccc(C(=O)OC)cc2c1C(=O)OCC | 400 | -0.3% (inactive)
38 | Cc1ccc(NC(=O)CS(=O)CC(=O)NC23CC4CC(CC(C4)C2)C3)cc1 (stereo not given) | 322 | 0% (inactive)
39 | O=S(=O)(c1cccc(-c2nn3c(-c4ccncc4)nnc3s2)c1)N1CCOCC1 | 342 | -0.2% (inactive)
40 | O=[N+]([O-])c1ccc(/C=C/C2=NN(c3ccccc3)C(c3ccco3)C2)o1 (stereo not given) | 231 | 21.7% (inactive)
41 | Cc1cc(=O)[nH]c(SCC(=O)N2CCCCCC2)n1 | 340 | 0% (inactive)
42 | CC1=NNC(=O)/C1=C\c1cn(-c2ccccc2)nc1-c1ccc(F)cc1 | 406 | 2.4% (inactive)
43 | CSc1cccc(N/C(=N/S(=O)(=O)c2ccccc2)NN)c1 | 310 | 0.6% (inactive)
44 | CCc1ccccc1NC(=O)c1ccc(-c2csc(C)n2)cc1 | 398 | -0.1% (inactive)
45 | CC1CCC(C(C)C)C(OC(=O)Cn2c(-c3ccc(F)cc3)[n+](C)c3ccccc32)C1 (stereo not given) | 272 | 0.6% (inactive)
46 | COc1cc2c3nnc(-c4ccccc4)c-3cn(Cc3ccc(F)cc3)c2cc1OC | 393 | 1.3% (inactive)
47 | Cc1cccc2cc3c(N)c(C(=O)N4CCc5ccccc54)sc3nc12 | 347 | 44.1% (active)
48 | O=C(NCCN1CCN(C(=O)c2ccc(F)cc2)CC1)c1ccc(F)cc1 | 452 | 0.2% (inactive)
49 | CC(C)OCC(O)Cn1c(N2CCCC2)nc2c1c(=O)[nH]c(=O)n2C (stereo not given) | 350 | -0.2% (inactive)
50 | COc1ccc(Nc2ncc3c(n2)CC(c2ccccc2)CC3=O)cc1 (stereo not given) | 306 | -0.1% (inactive)
51 | CCOC(=O)CS(=O)(=O)c1nc(-c2ccccc2)cc(C(F)(F)F)n1 | 302 | 49.8% (active)
52 | Cc1nc(Cl)sc1C(=O)Nc1cc(F)cc(F)c1 | 356 | -0.2% (inactive)
53 | CCOC(=O)N1CCN(c2c(NCCCOC(C)C)c(=O)c2=O)CC1 | 327 | -0.1% (inactive)
54 | O=C(NCc1ccccc1F)C1CCCN(C(=O)NC2CCCCC2)C1 (stereo not given) | 299 | -0.1% (inactive)

Row | SMILES | cell count [1] [cells] | activation [2]
55 | COc1ccc(OCc2n(CC(=O)OC3CC(C)CCC3C(C)C)c3ccccc3[n+]2C)cc1 (stereo not given) | 350 | 25.5% (inactive)
56 | Cc1ccc(-c2ccc(CO)o2)cc1N | 282 | -0.3% (inactive)
57 | CC1(C)CC(NC(=O)c2c(N)no[n+]2[O-])CC(C)(C)N1 | 241 | -0.3% (inactive)
58 | CCOc1ccccc1CNC(=O)CCc1cn(CC)c2ccccc12 | 381 | 0.3% (inactive)
59 | COc1ccccc1N1CCN(C2CCN(C(=O)COc3ccccc3)CC2)CC1 | 401 | -0.1% (inactive)
60 | COc1ccc2nc(C)cc(SCC(=O)N/N=C/c3ccco3)c2c1 | 330 | 0.2% (inactive)
61 | O=C(N/N=C/c1ccccc1F)c1cccc(NC(=O)c2ccccc2Cl)c1 | 329 | -0.2% (inactive)
62 | COc1cc(/C=C(\NC(=O)c2ccccc2)C(=O)NCC(=O)O)c([N+](=O)[O-])cc1OC | 349 | -0.1% (inactive)
63 | CCS(=O)(=O)N1CCC(C(=O)N2CCc3ccccc3C2)CC1 | 361 | 0% (inactive)
64 | O=C(N/N=C\c1cccnc1)c1ccc(Cl)cc1Cl | 331 | 0.3% (inactive)
65 | Cc1ccc(/C=N/Nc2ccc3c(C(F)(F)F)cc(C(F)(F)F)nc3n2)cc1 | 447 | -0.2% (inactive)
66 | Cc1ccc2c(C)c(C(=O)N3CCN(Cc4ccc5c(c4)OCO5)CC3)oc2c1C | 372 | -0.1% (inactive)
67 | COc1ccc(NC(=O)NC2CCCCCCC2)c(OC)c1 | 240 | -0.1% (inactive)
68 | CCOC(=O)CSc1nc2c([nH]c3ccccc32)c(=O)n1C | 345 | -0.1% (inactive)
69 | Cc1nnnn1/C(=C\c1ccccc1)C(=O)OCC(=O)NC(C)(C)C | 301 | -0.3% (inactive)
70 | O=C(O)c1ccc[nH]c1=S | 381 | 0% (inactive)
71 | Cc1ccc(C(=O)NC2(C(F)(F)F)NC(=O)N(c3ccc(Cl)cc3)C2=O)cc1 (stereo not given) | 333 | -0.3% (inactive)
72 | CCCOCC(O)COc1ccccc1C(=O)N1CCOCC1 (stereo not given) | 317 | -0.2% (inactive)
73 | Cc1ccc(C(=O)N2CCN(c3ccccn3)CC2)cc1Cl | 384 | -0.2% (inactive)
74 | O=C(NOC(=O)c1cc(Br)ccc1Cl)c1cccs1 | 347 | -0.1% (inactive)
75 | CCCCCCCCCCOC(=O)Cn1c(COc2ccccc2C)[n+](C)c2ccccc21 | 386 | 17.1% (inactive)
76 | Cc1ccc(S(=O)(=O)NC2=C(N3CCN(c4ccccc4F)CC3)C(=O)c3ccccc3C2=O)cc1 | 421 | -0.1% (inactive)
77 | Clc1ccc(OCc2cn3ccccc3n2)c2ncccc12 | 448 | -0.1% (inactive)
78 | O=C(CSc1nnc(CNc2ccc(F)cc2)n1CC1CCCO1)N1CCOCC1 (stereo not given) | 336 | 0.2% (inactive)
79 | Cc1nn2c(N3CCCC3)c3c(nc2c1-c1ccccc1)CCC3 | 363 | 0% (inactive)
80 | COc1ccc(C2CC(c3ccc(F)cc3)=NN2c2ccccc2)cc1OC (stereo not given) | 391 | -0.1% (inactive)
